Compound activity (PubChem BioAssay)
Shown are actives, neighbours in structure and some others; about 3.8% of the full set was active somewhere.
ADAM17 inh – inhibitors of human ADAM17 | P78536 | recombinant ADAM17, EDANS/DABCYL FRET peptide cleavage | inhibition, % at 6.95 µM | actives 0.83% (n = 370,000) | AID 720648;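 active means inhibition above the mean of compounds lying between control limits plus 3 SD, set per campaign, cut at about 8.5% in these data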;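 further: 0% = DMSO-only wells as the low control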
FGF22 binding-1 – shifts melting point of recombinant human FGF22 | actives 1.5% (n = 340,000) | recombinant FGF22 thermal shift, SYPRO orange fluorescence; percent of sucrose octasulfate shift, DMSO zero | activity (Tm shift, normalised), % at 9.99 µM | Q9HCT0;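 active means mean Tm shift, scaled 0 neutral to 100 positive control, at about 1.3% or above, every replicate too, limit read from the data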
Target sequence (Q9HCT0 whole entry, looked up): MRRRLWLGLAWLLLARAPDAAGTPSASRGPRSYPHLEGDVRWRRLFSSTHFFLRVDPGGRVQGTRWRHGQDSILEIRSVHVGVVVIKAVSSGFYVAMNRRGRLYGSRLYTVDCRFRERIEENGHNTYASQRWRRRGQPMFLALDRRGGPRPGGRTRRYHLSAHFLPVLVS
ADAM10 inh – ADAM10 inhibition, QFRET primary screen; O14672; recombinant ADAM10, EDANS/DABCYL FRET peptide cleavage, 3 h; inhibition, % at 7 µM; actives 0.62% (n = 370,000);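 active means inhibition above a per-campaign cutoff equal to the mean of compounds falling between control-based bounds plus 3 SD, cut at about 20% in these data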;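 further: 0% = DMSO wells while the 100% control is not disclosed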
proKLK7 act – activators of human kallikrein-7 zymogen; P49862; actives 0.9% (n = 370,000); activation, % at 7 µM; purified proKLK7, EDANS-DABCYL substrate fluorescence; 100% is mature enzyme control, 0% vehicle;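 active means activation above the mean of all tested compounds plus 3 SD, computed per campaign excluding outliers beyond control limits, cut at about 13% in these data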
Target sequence (P49862 whole entry, looked up): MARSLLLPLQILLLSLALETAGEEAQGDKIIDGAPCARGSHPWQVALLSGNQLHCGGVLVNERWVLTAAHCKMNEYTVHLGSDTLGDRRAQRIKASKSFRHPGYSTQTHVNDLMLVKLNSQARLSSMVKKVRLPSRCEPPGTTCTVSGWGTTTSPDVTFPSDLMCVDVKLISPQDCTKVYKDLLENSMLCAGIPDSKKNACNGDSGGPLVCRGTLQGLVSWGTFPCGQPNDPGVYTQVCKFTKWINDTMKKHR
rRNA inh HTS – inhibitors of bacterial rRNA selective over humanized ribosomes | E. coli WT GFP vs humanized-ribosome RFP mutants, fluorescence, 24 h; hits give low values; DMSO median 0, no signal -100 | GFP signal change (wild-type ribosome), % (no concentration beside the values) | actives 1.6% (n = 350,000) | AID 720706;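 active means significant combined selectivity score with lowered wild-type GFP, culture density cut under 30%, mutant RFP and density less affected; inactive means any of these conditions unmet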
FGF22 binding-2 – binds human FGF22 shifting its melting temperature. shares compounds with FGF22 binding-1. recombinant FGF22 thermal shift, SYPRO orange fluorescence. thermal shift activity, °C (ΔTm) at 38 µM. actives 2% (n = 1,000). AID 720646;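 active means fitted rise in melting shift crosses a set limit at or below the top valid dose tested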
TSA no protein – compound-only SYPRO artifact for FGF22 binders | shares compounds with FGF22 binding-1 | compound-only SYPRO orange thermal shift counter-screen, no protein | AC50, µM (top dose mostly 38 µM) | actives 2% (n = 1,000);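 active means rising signal whose fitted curve reaches the 0.54 level within the top valid dose, showing a melting point, actives reach about 13 µM in these data; inactive means the rest, including activity in the opposite direction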; further: value is where the raw curve crosses a fixed level and not half-maximal
* = called active by the depositor; i = inactive; / = not tested or not shown; ! = a repeat was not active; [ ] = another dose, or the depositor's remark.

SMILES | ADAM17 inh | FGF22 binding-1 | ADAM10 inh | proKLK7 act | rRNA inh HTS | FGF22 binding-2 | TSA no protein
COc1ccc2c3c(n(C)c2c1)[C@@H](CO)N(Cc1ccc2c(c1)OCO2)CC31CCN(C(=O)C2CC2)CC1 | / | / | / | / | -2.4 | / | /
C[C@@H]1CN([C@H](C)CO)S(=O)(=O)c2ccc(C3=CCCCC3)cc2O[C@H]1CN(C)C(=O)CN(C)C | / | 1.2* | / | / | 0.0 | 0.223[42 µM] | i
CCC(=O)N1CCCCN2[C@H](CO)[C@@H](c3ccc(C#Cc4ccccc4F)cc3)[C@H]2C1 | / | 1.5* | / | / | -56.5 | 0.044[42 µM] | i
CN(CC(=O)Nc1ccccc1C(F)(F)F)C(=O)COc1ncnc2sccc12 | 2.3 | 0.2 | -2.2 | -0.5 | 10.4 | / | /
CC(=O)Nc1cccc(C(=O)N2CCC(n3nccc3NC(=O)CC(C)C)CC2)c1 | -2.3 | 1.5* | -4.2 | 0.0 | 7.9 | 0.01 | i
CN1C(=O)c2cc(NC(=O)c3cccc(F)c3)ccc2OC[C@H]2O[C@@H](CC(=O)NCC3CCCCC3)CC[C@H]21 | / | 2.3* | / | / | -5.2 | 0.119[42 µM] | i
CC(C)C#Cc1ccc2c(c1)O[C@H](CN(C)S(=O)(=O)c1cn(C)cn1)[C@@H](C)CN([C@@H](C)CO)S2(=O)=O | / | -0.2 | / | / | -6.6 | / | /
O=C(COc1ccccc1)NCC(=O)NC1CCCCC1 | -6.2 | 1.9* | -6.6 | -0.4 | 10.7 | 0.062 | i
CN1C(=O)c2cc(NC(=O)c3cccc(F)c3)ccc2OC[C@H]2O[C@@H](CC(=O)NCc3ccccc3)CC[C@H]21 | / | 1.7* | / | / | -8.0 | -0.023[42 µM] | i
COCC(=O)N(C)C[C@@H]1Oc2cc(C#CC(C)(C)O)ccc2S(=O)(=O)N([C@H](C)CO)C[C@@H]1C | / | 0.0 | / | / | 6.0 | / | /
O=C(C[C@@H]1C[C@H]2c3cc(NC(=O)C4CCOCC4)ccc3O[C@H]2[C@H](CO)O1)NCc1ccc(Oc2ccccc2)cc1 | / | -0.7 | / | / | -4.2 | / | /
COCC(=O)Nc1ccc2c(c1)[C@H]1C[C@@H](CC(=O)NCCN3CCCCC3)O[C@H](CO)[C@H]1O2 | / | 1.3* | / | / | 6.1 | 0.065 | i
COC(=O)C[C@@H]1CC[C@@H]2[C@@H](COc3ccc(NC(=O)c4ccc(F)c(F)c4)cc3C(=O)N2C)O1 | / | 2.3* | / | / | -7.1 | 0.072 | i
Cc1ccc(NC(=O)COC(=O)/C=C/c2ccco2)cc1S(=O)(=O)N(C)C | -1.6 | / | -3.6 | 0.5 | / | / | /
C/C=C/c1cnc2c(c1)C(=O)N([C@@H](C)CO)C[C@H](C)[C@@H](CN(C)C(=O)c1ccc3c(c1)OCO3)O2 | / | 2.6* | / | / | -2.8 | 0.175 | i
C[C@@H]1CN([C@@H](C)CO)C(=O)c2cc(NC(=O)c3ccccc3)ccc2O[C@@H](C)CCCCO[C@H]1CN(C)C(=O)Cc1ccccc1 | / | 0.6 | / | / | -1.5 | / | /
CC(=O)N(C)C[C@H]1Oc2ncc(C#C[C@H](C)O)cc2C(=O)N([C@@H](C)CO)C[C@@H]1C | / | 3.6* | / | / | 6.7 | -0.132 | i
COc1cc(/C=C2/S/C(=N/S(=O)(=O)Cc3ccccc3)NC2=O)c([N+](=O)[O-])cc1OC | -4.9 | 1.9* | -2.8 | 0.4 | 1.2 | 0.108 | i
CCN(CC)c1ccc(/C=N/NC(=O)c2c[nH]c3ccccc23)cc1 | -31.1 | 1.8* | -111.5 | -3.2 | 0.0 | -0.099 | i
COCC(C)NC(=O)CCc1nnc(C2(c3ccc(Cl)cc3)CCC2)o1 (centres undefined) | -0.3 | / | -0.8 | 0.1 | / | / | /
CC(C)NC(=O)N(C)C[C@@H]1Oc2ccc(NC(=O)CCCCCC(=O)Nc3ccccc3N)cc2CC(=O)N([C@@H](C)CO)C[C@H]1C | / | -0.3 | / | / | 2.9 | / | /
OC[C@@H]1[C@H](c2ccc(-c3cccnc3)cc2)[C@H]2CN(Cc3ccccn3)CCCCN12 | / | 1.5* | / | / | 1.0 | 0.261 | i
CO[C@H]1CN(C)C(=O)c2cc(NC(C)=O)ccc2OC[C@@H](C)N(Cc2ccccc2F)C[C@H]1C | / | -0.4 | / | / | 4.0 | / | /
C[C@@H]1CN([C@@H](C)CO)S(=O)(=O)c2ccc(C3=CCCC3)cc2O[C@@H]1CN(C)C(=O)Nc1ccc2c(c1)OCO2 | / | 2.0* | / | / | -3.1 | -0.042[42 µM] | i
COc1ccccc1Nc1nnc(SCC2CCCCO2)s1 (centres undefined) | -1.3 | 0.0 | -4.8 | 0.1 | -24.4 | / | /
SMILES | ADAM17 inh | FGF22 binding-1 | ADAM10 inh | proKLK7 act | rRNA inh HTS | FGF22 binding-2 | TSA no protein
C[C@H]1CN(C)C(=O)c2cccc(N)c2O[C@H]1CN(C)C(=O)OC(C)(C)C | / | / | / | / | 0.2 | / | /
Cc1ccccc1-c1ccc([C@H]2[C@@H](CO)N3CCCCN(Cc4cccnc4)C[C@H]23)cc1 | / | 1.3* | / | / | 0.0 | -0.039[42 µM] | i
CC(C)C#Cc1cnc2c(c1)C(=O)N([C@@H](C)CO)C[C@@H](C)[C@H](CN(C)C(=O)c1cnccn1)O2 | / | 1.3* | / | / | 1.9 | 0.028 | i
C[C@H]1CN([C@@H](C)CO)S(=O)(=O)c2ccc(C#Cc3ccncc3)cc2O[C@H]1CN(C)C(=O)Nc1ccc2c(c1)OCO2 | / | 1.4* | / | / | -8.1 | -0.237 | i
CC1=NNC(=O)C1CC(=O)N/N=C(/C)c1cccc([N+](=O)[O-])c1 (centres undefined) | -2.3 | 0.3 | -3.4 | 0.6 | -0.6 | / | /
Cc1noc(C)c1S(=O)(=O)N(C)C[C@@H]1OCCCC[C@@H](C)Oc2ccc(NS(=O)(=O)c3ccc(F)cc3)cc2C(=O)N([C@@H](C)CO)C[C@H]1C | / | -0.2 | / | / | 0.3 | / | /
C[C@H](CO)N1C[C@H](C)[C@@H](CN(C)Cc2ccncc2)Oc2c(NC(=O)Cn3cnnn3)cccc2C1=O | / | / | / | / | -0.7 | / | /
CCOCCCNC(=S)NCCCNc1nc2cc3c(cc2cc1C#N)OCO3 | -261.5 | 0.3 | i | 4.8 | 23.4 | / | /
COc1cc(/C=C2\CCn3c2nc2cc(C(=O)O)ccc2c3=O)ccc1OC(F)F | -23.4 | 1.4* | -27.0 | -0.1 | -15.1 | 0.174 | i
C/C=C/c1ccc([C@H]2[C@H](CO)N(C(=O)c3cnccn3)C23CN(C(=O)C2CC2)C3)cc1 | / | / | / | / | 2.0 | / | /
COCC(=O)N1CC2(CCN(Cc3cncnc3)CC2)c2c(n(C)c3cc(OC)ccc23)[C@@H]1CO | / | / | / | / | -4.0 | / | /
C[C@H](CO)N1C[C@H](C)[C@H](CN(C)C(=O)c2ccccc2F)Oc2cc(-c3ccccc3)ccc2S1(=O)=O | / | / | / | / | -8.5 | / | /
O=C(Nc1ccc2[nH]c(=S)sc2c1)c1ccccc1 | -1.1 | / | 5.4 | -0.3 | / | / | /
Cn1c(N)c(C(=O)COC(=O)CSc2ccc3ccccc3c2)c(=O)n(C)c1=O | 2.5 | 42.7 | 14.6 | 0.2 | -20.2 | / | /
